# Measured values reported in PubChem BioAssay AID2685 (National Center for Advancing Translational Sciences (NCATS), 2010).
# Out of some 320,000 compounds screened, about 2,100 (0.66%) were called active. Inconclusive results (about 53%) are left out. The sample holds actives, similar compounds and a random draw of the others, so the mix is not that of the screen. Calls come from the whole dose curve; as a rule, active = well fitted inhibition curve with a large enough effect in the signal ratio, with a control signal flat (not every such curve was filed as active); inconclusive = small, poorly fitted or top-dose-only effect, or effect the other way, or a change in a side signal; inactive = flat fitted curve, though single readings scatter; the % refers to the signal ratio.
# Experiment: qHTS Assay for Lipid Storage Modulators in Drosophila S3 Cells;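 for cell number change: cells counted by Cell Tracker Red CMTPX staining in the red channel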; for lipid storage change, negative = inhibition: % is set by controls: 0 for no effect and ±100 for the full control effect
# Conditions: BODIPY lipid droplet fluorescence, 18-24 h, cells fed with added oleic acid; cell number change: measured here: cell count max response; series mostly up to 46.1 µM
# Procedure, shortened: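 Drosophila S3 cells got compounds at several concentrations plus oleic acid (400 uM solution). Laser-scanning cytometry with 488 nm excitation read lipid droplets at 500-530 nm and cells at 575-640 nm. Percent activity was relative to 20 uM Triacsin C.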
# Potency is the fitted concentration of half-maximal effect.
SMILES,Potency,cell number change [%],"lipid storage change, negative = inhibition"
CC(=O)c1ccc(S(=O)(=O)N2CCN(CC(=O)Nc3ccccc3C(=O)NC3CC3)CC2)cc1,6.51 µM (active),-1.96,
O=C(CCCCCNC(=O)N1CCn2c1nc1ccccc12)N[C@@H](C(=O)O)c1ccccc1,inactive,-11.9,
C=CCN(C(=O)c1ccccc1)C1CCS(=O)(=O)C1 (stereo not drawn),inactive,22.7,
CN(C(=O)CSc1nc2ccccc2[nH]1)C1CCS(=O)(=O)C1 (stereo not drawn),inactive,-2.26,
Cc1nn(-c2ccccc2)c(C)c1-c1ccccc1O,7.31 µM (active),-20.1,
COCCn1c(-c2ccccc2)nc(=S)c2c1CC(C)(C)OC2,inactive,,
O=C(Nc1ccccc1)C1C(c2ccccc2)C1(Cl)Cl (stereo not drawn),inactive,-2.33,
Cc1cc(Br)ccc1NC(=O)C(C)c1ccc([N+](=O)[O-])cc1 (stereo not drawn),inactive,6.98,
CC(=O)c1ccc(NC(=S)N2CCC(Cc3ccccc3)CC2)cc1,inactive,-2.62,
O=C(NCCCN1CCCCC1)c1ccc(CS(=O)c2ccc(F)cc2)o1 (stereo not drawn),inactive,,
OCC1(CCOc2ccccc2)CCN(Cc2ccccc2OC(F)F)CC1,inactive,9.07,
CCOC(=O)c1[nH]c2ccccc2c1NC(=O)c1nonc1C,2.06 µM (active),103,
COC(=O)c1sccc1NC(=O)COc1ccc(F)cc1Cl,inactive,0.149,
CCC(C(=O)NCc1ccc(F)cc1)N(Cc1ccco1)C(=O)c1snc(C(N)=O)c1N (stereo not drawn),inactive,-6.14,
O=C(Nc1cccnc1)c1ccc([N+](=O)[O-])o1,inactive,,
COc1cc(OC)cc(C(=O)N(Cc2nc(-c3cccc(C)c3)no2)C(C)C)c1,inactive,,
CCN(CC)C(=O)CSc1nc(C)cc(-c2cccs2)c1C#N,inactive,-17.5,
CC(C)C(c1nnnn1C1CCCC1)N1CCCCC1 (stereo not drawn),inactive,-26.8,
COc1ccc2c(c1)cc(C(=O)N[C@@H](Cc1ccccc1)C(=O)O)n2C,inactive,,
CCOC(=O)CCn1cc(F)c(=O)n(Cc2ccccc2)c1=O,inactive,12.1,
O=S(=O)(NCC(c1ccco1)N1CCN(c2ccccc2F)CC1)c1ccccc1 (stereo not drawn),inactive,26.9,
CN(C)c1ccc(/C=C/C(=O)c2cc(Cl)ccc2O)cc1,4.11 µM (active),-22.6,
CC(C)c1ccccc1NC(=O)c1ccc2ncsc2c1,inactive,3.81,

SMILES,Potency,cell number change [%],"lipid storage change, negative = inhibition"
CCCCN(C(=O)C1CCCC1)c1c(N)n(CCC)c(=O)[nH]c1=O,inactive,10.4,
Nc1c(Cl)cc(C2=NCCn3c2c2ccc([N+](=O)[O-])cc2[n+]3[O-])cc1Cl,inactive,-13.5,
OCCN1CCN(CCSc2ccccc2)CC1,inactive,0.698,
CCCCCCCNC(=O)C1(CC2CC(c3ccc(Cl)cc3)=NO2)CCNCC1 (stereo not drawn),inactive,-6.47,
O=C(Nc1ccc2nc3n(c(=O)c2c1)CCCCC3)c1ccccn1,inactive,-14.9,
C=CCOc1ccc(-c2nc3c(c(=O)[nH]c(=O)n3CCC)n2CCCC)cc1,2.91 µM (active),22.5,
CNc1cc([N+](=O)[O-])ccc1N/C=C/C(=O)c1cccs1,inactive,-14.6,
Cc1ccc(-n2c3c(c(=O)[nH]c2=O)C(C(F)(F)F)(C(F)(F)F)NC(=O)N3)cc1,inactive,7.3,
CCCC(=O)Oc1c(S(=O)(=O)c2ccc(C)cc2)c(C)nn1C(C)(C)C,inactive,23.9,
CNc1nc(N)nc(-c2cc(Cl)ccc2OC)n1,inactive,-0.358,
CCn1c(=N)c(S(=O)(=O)c2ccc(C)cc2)cc2c(=O)n3ccccc3nc21,inactive,11.4,
O=C(O)C1CC=CCC1C(=O)Nc1ccc(S(=O)(=O)N2CCCc3ccccc32)cc1 (stereo not drawn),23.1 µM (active),4.45,
O=C(Nc1ccccc1)c1ccc(S(=O)(=O)N2CCCCC2)cc1,inactive,-9.41,
CCOC(=O)Cc1csc(NC(=O)c2ccc(F)cc2)n1,inactive,5.42,
CC1=CC(C)C2C(=O)N(O)C(=O)C2C1 (stereo not drawn),20.6 µM (active),-17.9,
NC(=NCCc1ccccc1)NS(=O)(=O)c1ccccc1,inactive,16.5,
CN(CC1CCCO1)S(=O)(=O)c1ccc(C(=O)Nc2ccc(F)cc2)cc1 (stereo not drawn),23.1 µM (active),-21.7,
CCc1ccc(CNC(=O)C2Cc3cc(S(=O)(=O)N4CCCC4)ccc3N2C(C)=O)cc1 (stereo not drawn),11.6 µM (active),-14.2,
Cc1cc(NC(=O)COC(=O)CCC(=O)c2ccc(F)cc2)no1,inactive,5.31,
CC(=O)NCCc1ccc(S(=O)(=O)Nc2ccc(C)c(S(=O)(=O)N3CCOCC3)c2)cc1,inactive,-24.8,
C=CCN(C(=O)c1csnn1)C(C(=O)NC1CCCC1)c1ccccc1 (stereo not drawn),inactive,15.2,
COC(=O)[C@H](CCSC)NC(=O)Nc1ccc(C)c(C)c1,5.17 µM (active),-12.2,
Cc1ccsc1-c1nc(CN2CCCC2c2ccc(F)cc2)c(C)o1 (stereo not drawn),inactive,4.95,

SMILES,Potency,cell number change [%],"lipid storage change, negative = inhibition"
Cc1ccc(S(=O)(=O)CCc2nc3ccccc3s2)cc1C,18.4 µM (active),19.6,
O=C(COc1ccc2c(c1)CCC2)N1CCN(c2cccc(C(F)(F)F)c2)CC1,inactive,20.7,
CCCn1c(NC(=O)c2ccc(C)cc2)nc2ccccc21,inactive,,
COC(=O)C(C)N(C(=O)c1cccc(Cl)c1)c1c(C)cccc1C (stereo not drawn),inactive,,
Cc1nn(C)c(Cl)c1CN1CCN(CCC(C)C)C(CCO)C1 (stereo not drawn),inactive,11.3,
CCOC(=O)c1cnc2c(C)c(-c3ccccc3)[nH]n2c1=O,inactive,6.05,
CC(=O)Nc1ccc(S(=O)(=O)Nc2c(NC3CCCCC3)c3ccccc3oc2=O)cc1,inactive,-18,
CCC1=NN2C(=N)/C(=C/c3ccc(OS(=O)(=O)c4ccc(C)cc4)c(OC)c3)C(=O)N=C2S1,inactive,5,
O=C(Nc1ccccc1)N1CCN(c2nc3ccccc3s2)CC1,inactive,,
CCN1CCCC1CNC(=O)c1cn(C)c2ccc(S(=O)(=O)N3CCCCCC3)cc2c1=O (stereo not drawn),inactive,3.92,
COC(=O)c1c(NC(=O)c2ccco2)sc2c1CCN(C(C)=O)C2,7.31 µM (active),-25.8,
CC1=C(C)CC(C(=O)NCCc2ccccc2)C(C(=O)O)C1 (stereo not drawn),6.51 µM (active),,
O=C(NCCS(=O)(=O)N1CCN(c2ccc(F)cc2)CC1)C1CC(=O)N(c2ccccc2)C1 (stereo not drawn),inactive,4.61,
COC(=O)c1ccc2nc(NC(=O)C(C)(C)C)sc2c1,inactive,-18.4,
Cc1cc(NC(=O)c2ccc(C)c([N+](=O)[O-])c2)no1,inactive,0.478,
CC(OC(=O)CCCc1nc2ccccc2s1)C(N)=O (stereo not drawn),23.1 µM (active),18.5,
Cc1cc(C)cc(NC(=O)CSc2ncc(S(=O)(=O)c3ccccc3)c(=O)[nH]2)c1,inactive,4.62,
Cc1ccc(NC(=O)C2(c3ccccc3)CCOCC2)cc1,inactive,16.3,
CN(CCc1ccccn1)Cc1ccc(Cl)cc1,inactive,7.49,
COc1ccc(C(=O)NNC(=O)COc2ccc(Cl)cc2)c(OC)c1,inactive,4.95,
CCNC(=S)N1CCN=C1Nc1nc(C)cc(C)n1,inactive,8.32,
CCc1cc2c(-c3ccccc3)cc(=O)oc2cc1OCC(C)=O,0.651 µM (active),-1.82,
CCN(CC)CCCNC(=O)c1[nH]c(C)c(C(=O)NC2CCCCC2)c1C,25.9 µM (active),-5.4,

SMILES,Potency,cell number change [%],"lipid storage change, negative = inhibition"
O=C1Nc2cc(C(=O)NCCCN3CCCC3)ccc2S/C1=C\c1ccccc1,inactive,-4.94,
CCn1nc(NS(=O)(=O)c2ccc(NC(C)=O)cc2)c2cc3ccccc3nc21,inactive,-12.4,
O=C(OCC(=O)N1CCN(c2ccccc2)CC1)c1ccco1,23.1 µM (active),-17.5,
COc1ccccc1N1CCN(C(=O)c2cc(C)oc2C)CC1,inactive,9.51,
Cc1ccccc1CS(=O)(=O)CCC(=O)NCc1ccccn1,inactive,-19.8,
Cc1cc(OC(C)C(=O)NCC2CCC(C(=O)O)CC2)c2c(C)cc(=O)oc2c1 (stereo not drawn),inactive,-0.291,
CCC(C)(C)NC(=O)C1CC(=O)N(CCc2ccc(F)cc2)C1 (stereo not drawn),23.1 µM (active),-4.05,
COc1ccccc1/C=C/C(=O)NCc1cccnc1,inactive,-13.8,
CCCCN(C(=O)CCC(=O)OCC(=O)NCc1ccccc1)c1c(N)n(CCC)c(=O)[nH]c1=O,inactive,-13.8,
Cc1ccc(NC(=O)CCC(=O)n2nc(C)cc2C)c(C)c1,18.4 µM (active),,
O=C(Nc1nc(-c2ccccn2)cs1)c1ccco1,inactive,-10.5,
Cc1ccc2occ(/C=N/NC(=O)c3ccccc3Br)c(=O)c2c1,inactive,,
Cc1ccccc1CN1CCNC1=O,inactive,,
CN1CCN(NC(=O)Nc2ccc(F)cc2)CC1,inactive,17.8,
Cc1cc(-c2ccco2)n(CC(=O)O)n1,inactive,-13.3,
O=C(CN1CCN(S(=O)(=O)c2ccc3ccccc3c2)CC1)Nc1ccc(N2CCOCC2)cc1,inactive,-8.53,
COc1cc(OC)c(NC(=O)CCNS(=O)(=O)c2cc(Br)cnc2N)cc1Cl,inactive,,
CC(=O)C(=Cc1ccc(O)cc1)C(C)=O,inactive,-7.54,
COc1ccc(N2CCN(C(=O)Cn3c(=O)c4cccn4c4cccnc43)CC2)cc1,inactive,25.5,
CCN(CC(=O)Nc1cccc(S(=O)(=O)N2CCOCC2)c1)Cc1ccccc1,,,-10.6% [at 0.0737 µM] (inactive)
COc1ccccc1N1CCN(CC(O)COc2ccc3c(c2)CCC3)CC1 (stereo not drawn),inactive,1.49,
O=C(NCCN1CCN(C(=O)c2ccc([N+](=O)[O-])cc2)CC1)C(=O)NCc1ccccc1,inactive,-7.25,
